The results in this text go back to PubChem BioAssay (EPA / NIEHS).

Assay [1] is described as follows: ATG_M_61_CIS: Attagene CIS-FACTORIAL HepG2 Assay for M61 Transcription Factor (Internal Marker) (AID 2282937). The following applies: HepG2 Attagene CIS-FACTORIAL M61 internal marker reporter; actives raise or lower the signal. The essentials: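 Fluorescence from labelled cDNA fragments, separated by capillary electrophoresis, quantifies reporter induction. HepG2 cells bearing transiently transfected cis-promoter MRTUs were incubated with test chemical for 24 h; DMSO defined baseline for gain/loss fitting.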

Assay [2] is described as follows: ATG_EGR_CIS: Attagene CIS-FACTORIAL HepG2 Assay for human Early Growth Response 1 (EGR1) (AID 2282938). Particulars: HepG2 Attagene CIS-FACTORIAL EGR reporter mRNA; actives raise or lower the signal. The method, boiled down:
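Cell-based multiplex transcription assay: HepG2 carrying transfected cis-element reporter units, 24 h chemical treatment. Fluorescence from capillary electrophoresis of RT-PCR products gives mRNA levels; fitting is bidirectional relative to DMSO.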

Assay [3] can be described thus: ATG_M_19_CIS: Attagene CIS-FACTORIAL HepG2 Assay for M19 Transcription Factor (Internal Marker) (AID 2282939). Particulars: HepG2 Attagene CIS-FACTORIAL M19 internal marker reporter; actives raise or lower the signal. The method, boiled down: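 Signals come from fluorescence of labelled reporter-specific PCR fragments resolved by capillary electrophoresis, following 24 h treatment of HepG2 cells transfected with cis-promoter reporter units; activity was fitted in both directions relative to DMSO.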

Assay [4] in a line: ATG_ERE_CIS: Attagene CIS-FACTORIAL HepG2 Assay for Estrogen Response Element (ERE) (AID 2282940). The following applies: HepG2 ERE cis-reporter, Attagene RNA transcript; actives raise or lower the signal. The essentials:
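Fluorescence of capillary-separated, FAM-labelled reporter cDNA fragments indicates reporter mRNA levels in HepG2 cells exposed to chemicals for 24 h. Transient transfection with cis-regulated units; data fitted in both directions against DMSO.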

Assay [5] concerns the target Hepatocyte nuclear factor 3-beta (Homo sapiens) (UniProt Q9Y261). The experiment in a line: ATG_FoxA2_CIS: Attagene CIS-FACTORIAL HepG2 Assay for human Forkhead box A2 (FOXA2) (AID 2282942). The following applies: HepG2 cis-reporter transcription factor activity, 24 h; actives raise or lower the signal. The essentials:
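In transiently transfected human HepG2 cells, promoter-driven reporter mRNA levels after 24 h chemical exposure are determined via RT-PCR with capillary electrophoresis. DMSO serves as baseline for bidirectional fitting.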

The nature of assay [6]: ATG_FoxO_CIS: Attagene CIS-FACTORIAL HepG2 Assay for human Forkhead box O (FoxO) (AID 2282943). The following applies: HepG2 Attagene cis-reporter, FoxO element, mRNA; actives raise or lower the signal. The method, boiled down:
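Read-out: fluorescence of 6-FAM-labelled reporter cDNA fragments resolved by capillary electrophoresis. Transiently transfected HepG2 cells were dosed for 24 h; activity fitted in both directions relative to DMSO controls.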

Assay [7] can be described thus: ATG_GATA_CIS: Attagene CIS-FACTORIAL HepG2 Assay for human GATA Binding Protein (AID 2282944). The following applies: HepG2 GATA cis-element reporter, Attagene multiplex mRNA; actives raise or lower the signal. The method, boiled down: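 After transfecting HepG2 cells with multiple cis-regulated reporter units, chemicals are dosed for 24 h; isolated RNA undergoes RT-PCR and fluorescent labeling before capillary electrophoresis, with activity expressed against DMSO.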

Assay [8] can be described thus: ATG_GLI_CIS: Attagene CIS-FACTORIAL HepG2 Assay for human Zinc Finger Protein GLI1 (AID 2282945). Particulars: HepG2, Attagene cis-factorial reporter mRNA, GLI element; actives raise or lower the signal. The method, boiled down:
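Transiently transfected HepG2 cells report endogenous transcription factor activity via cis-element-driven reporter units. After 24 h compound exposure, reporter mRNA was measured by RT-PCR with capillary electrophoresis; bidirectional fitting against DMSO baseline.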

Assay [9] concerns the target Bile acid receptor (Homo sapiens) (UniProt Q96RI1). As to the kind of experiment: ATG_IR1_CIS: Attagene CIS-FACTORIAL HepG2 Assay for human Nuclear Receptor Subfamily 1 Group H Member 4 (NR1H4), IR1 submotif (AID 2282946). Particulars: IR1 reporter transcription, actives raise or lower the signal. The method, boiled down:
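HepG2 cells transiently transfected with multiple cis-promoter-driven reporter units to measure endogenous transcription factor activity; 24 h exposure. Reporter mRNA read by RT-PCR, FAM labelling, HpaI digestion and capillary electrophoresis. Bidirectional fit versus DMSO.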

Assay [10] in a line: ATG_GRE_CIS: Attagene CIS-FACTORIAL HepG2 Assay for human Glucocorticoid Response Elements (GRE) (AID 2282947). Particulars: HepG2 GRE cis-reporter, Attagene multiplex mRNA; actives raise or lower the signal. The method, boiled down:
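Transiently transfected HepG2 cells carrying GRE cis-reporter units (endogenous TF activity) dosed 24 h; reporter mRNA quantified by RT-PCR, 6-FAM labelling, HpaI digestion and capillary electrophoresis. Bidirectional fit versus DMSO baseline.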

A short description of assay [11]: ATG_ISRE_CIS: Attagene CIS-FACTORIAL HepG2 Assay for human Interferon Regulatory Factor 1 (IRF1) binding to an Interferon-Stimulated Response Element (ISRE) (AID 2282948). Particulars: HepG2 ISRE cis-reporter (Attagene), mRNA transcription readout; actives raise or lower the signal. The essentials:
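HepG2 cells transiently transfected with multiplexed cis-promoter reporter units; after 24 h compound exposure, reporter mRNA quantified by RT-PCR, FAM labelling, HpaI digestion and capillary electrophoresis. Bidirectional fit versus DMSO baseline.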

Assay [12] addresses Hypoxia-inducible factor 1-alpha (Homo sapiens) (UniProt Q16665). As to the kind of experiment: ATG_HIF1a_CIS: Attagene CIS-FACTORIAL HepG2 Assay for human Hypoxia Inducible Factor 1 (HIF1A) (AID 2282951). Particulars: HepG2 Attagene cis-factorial HIF1a reporter transcription; actives raise or lower the signal. The method, boiled down:
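In this multiplexed cell assay, HepG2 cells bearing transfected cis reporters are dosed for 24 h and reporter mRNA is read by RT-PCR plus capillary electrophoresis; signal increases and decreases are both scored against DMSO.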

The target of assay [13] is Hepatocyte nuclear factor 6 (Homo sapiens) (UniProt Q9UBC0). The experiment in a line: ATG_HNF6_CIS: Attagene CIS-FACTORIAL HepG2 Assay for human Hepatocyte Nuclear Factor 6 (HNF6) (AID 2282952). The following applies: HepG2 Attagene cis-factorial HNF6 reporter transcription; actives raise or lower the signal. The essentials: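 Multiplexed mRNA reporter assay in transfected HepG2; 24 h dosing; RT-PCR plus capillary electrophoresis fluorescence; DMSO-referenced bidirectional curve fitting.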
Hepatocyte nuclear factor 6 (Homo sapiens), sequence (Q9UBC0 whole entry, looked up): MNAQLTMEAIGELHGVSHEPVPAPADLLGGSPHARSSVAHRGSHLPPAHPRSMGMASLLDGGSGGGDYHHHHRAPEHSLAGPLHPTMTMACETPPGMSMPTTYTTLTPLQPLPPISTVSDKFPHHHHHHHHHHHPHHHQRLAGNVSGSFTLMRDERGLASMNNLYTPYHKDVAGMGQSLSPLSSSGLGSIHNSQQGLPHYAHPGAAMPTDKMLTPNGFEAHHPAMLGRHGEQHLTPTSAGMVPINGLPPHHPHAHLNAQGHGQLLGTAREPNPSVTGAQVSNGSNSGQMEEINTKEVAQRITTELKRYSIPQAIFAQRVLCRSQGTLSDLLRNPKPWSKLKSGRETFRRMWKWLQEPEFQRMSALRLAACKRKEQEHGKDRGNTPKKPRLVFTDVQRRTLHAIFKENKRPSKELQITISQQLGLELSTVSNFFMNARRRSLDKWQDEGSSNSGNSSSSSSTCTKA

Assay [14] in a line: ATG_MRE_CIS: Attagene CIS-FACTORIAL HepG2 Assay for human Metal Responsive Element (MRE) (AID 2282954). Particulars: HepG2 MRE cis-reporter transcription, Attagene multiplex; actives raise or lower the signal. The method, boiled down: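 HepG2 cells transiently transfected with cis-element-driven reporter units; mRNA measured 24 h after dosing. Reporter transcripts quantified by RT-PCR, FAM labelling, HpaI digestion and capillary electrophoresis; bidirectional fit versus DMSO.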

The target in assay [15] is Paired box protein Pax-6 (Homo sapiens) (UniProt P26367). The experiment in a line: ATG_Pax6_CIS: Attagene CIS-FACTORIAL HepG2 Assay for human Paired Box 6 (PAX6) (AID 2282956). Particulars: HepG2 CIS-FACTORIAL PAX6 reporter transcription, RNA readout; actives raise or lower the signal. The essentials:
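HepG2 cells transiently transfected with multiplexed cis-promoter reporter units (endogenous TF activity) were dosed for 24 h. Reporter mRNA was quantified by RT-PCR, 6-FAM labeling, HpaI digestion and capillary electrophoresis; bidirectional fitting versus DMSO baseline.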

Assay [16] can be described thus: ATG_M_32_CIS: Attagene CIS-FACTORIAL HepG2 Assay for M32 Transcription Factor (Internal Marker) (AID 2282949).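 Further: background control marker of the multiplexed CIS panel rather than a real target.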 The following applies: HepG2 Attagene cis-factorial M32 reporter, mRNA; actives raise or lower the signal. The method, boiled down: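 HepG2 cells transiently transfected with multiplexed cis-regulated reporter units, dosed 24 h. Reporter mRNA quantified by RT-PCR, 6-FAM labelling, HpaI digestion and capillary electrophoresis; bidirectional fit vs DMSO.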

A short description of assay [17]: ATG_M_06_CIS: Attagene CIS-FACTORIAL HepG2 Assay for M06 Transcription Factor (Internal Marker) (AID 2282950). The following applies: HepG2 Attagene CIS-FACTORIAL M06 internal marker reporter; actives raise or lower the signal. The essentials:
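HepG2 liver cells, 24 h exposure. Reporter transcripts from transfected cis-element constructs quantified by RT-PCR/capillary electrophoresis fluorescence. Bidirectional curve fit against DMSO.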

A short description of assay [18]: ATG_PBREM_CIS: Attagene CIS-FACTORIAL HepG2 Assay for human Phenobarbital-responsive Enhancer Module (PBREM) (AID 2282955). The following applies: HepG2 PBREM cis-reporter, Attagene multiplexed transcription; actives raise or lower the signal. The essentials:
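After a 24 h incubation with test chemical, transfected HepG2 cells yield total RNA; reporter-specific RT-PCR products are fluorescently labelled, HpaI-digested and resolved by capillary electrophoresis against ROX size standards.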

Assay [19] deals with Heat shock factor protein 1 (Homo sapiens) (UniProt Q00613). The experiment in a line: ATG_HSE_CIS: Attagene CIS-FACTORIAL HepG2 Assay for human Heat Shock Transcription Factor 1 (HSE) (AID 2282953). The following applies: HepG2 HSE cis-reporter, Attagene RNA transcription; actives raise or lower the signal. The essentials: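 Endogenous transcription factor activity captured via cis-promoter reporter units transfected into HepG2; treatment lasted 24 h. Fluorescence intensity of reporter fragments analysed with bidirectional curve fitting, DMSO baseline.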
Heat shock factor protein 1 (Homo sapiens), sequence (Q00613 whole entry, looked up, the tested form may be a part): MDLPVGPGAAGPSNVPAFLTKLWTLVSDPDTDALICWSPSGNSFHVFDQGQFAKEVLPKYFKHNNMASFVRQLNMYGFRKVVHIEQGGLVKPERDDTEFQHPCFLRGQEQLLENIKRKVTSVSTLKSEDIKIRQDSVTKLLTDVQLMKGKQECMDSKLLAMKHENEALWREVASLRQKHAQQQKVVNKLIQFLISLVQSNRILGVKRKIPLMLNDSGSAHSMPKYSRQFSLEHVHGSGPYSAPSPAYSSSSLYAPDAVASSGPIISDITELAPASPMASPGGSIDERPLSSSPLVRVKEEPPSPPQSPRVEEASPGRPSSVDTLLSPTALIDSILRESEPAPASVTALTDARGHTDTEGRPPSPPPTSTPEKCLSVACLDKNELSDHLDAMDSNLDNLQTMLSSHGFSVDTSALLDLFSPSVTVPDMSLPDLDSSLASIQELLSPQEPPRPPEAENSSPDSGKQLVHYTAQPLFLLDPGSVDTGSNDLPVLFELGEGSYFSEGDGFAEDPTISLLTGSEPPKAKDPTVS

Assay [20] can be described thus: ATG_Ets_CIS: Attagene CIS-FACTORIAL HepG2 Assay for human Erythroblast Transformation Specific (ETS) (AID 2282941). Particulars: HepG2 ETS cis-reporter transcription, actives raise or lower the signal. The method, boiled down: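 HepG2 cells transiently transfected with cis-promoter reporter transcription units were dosed for 24 h; reporter mRNA was measured by RT-PCR, 6-FAM primer extension, HpaI digestion and capillary electrophoresis, with bidirectional fitting against DMSO baseline.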

Activity calls are given as the source filed them. How the source made its calls: active means hit-call score of the fitted dose curve at least 0.9, where 1 is the maximum; inactive means score below 0.9.

Paired box protein Pax-6 (Homo sapiens), sequence (P26367 whole entry, looked up): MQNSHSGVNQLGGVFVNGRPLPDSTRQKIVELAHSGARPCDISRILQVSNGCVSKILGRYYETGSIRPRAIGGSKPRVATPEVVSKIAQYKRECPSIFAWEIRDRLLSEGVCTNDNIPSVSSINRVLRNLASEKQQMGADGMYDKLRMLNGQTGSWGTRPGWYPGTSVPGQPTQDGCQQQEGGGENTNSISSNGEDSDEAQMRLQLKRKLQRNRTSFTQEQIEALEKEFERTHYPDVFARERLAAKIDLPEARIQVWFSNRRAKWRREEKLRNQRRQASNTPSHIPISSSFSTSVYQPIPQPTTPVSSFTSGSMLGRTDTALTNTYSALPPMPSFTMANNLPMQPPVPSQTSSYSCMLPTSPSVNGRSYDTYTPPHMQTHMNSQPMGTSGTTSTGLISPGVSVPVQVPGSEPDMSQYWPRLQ
Bile acid receptor (Homo sapiens), sequence (Q96RI1 whole entry, looked up): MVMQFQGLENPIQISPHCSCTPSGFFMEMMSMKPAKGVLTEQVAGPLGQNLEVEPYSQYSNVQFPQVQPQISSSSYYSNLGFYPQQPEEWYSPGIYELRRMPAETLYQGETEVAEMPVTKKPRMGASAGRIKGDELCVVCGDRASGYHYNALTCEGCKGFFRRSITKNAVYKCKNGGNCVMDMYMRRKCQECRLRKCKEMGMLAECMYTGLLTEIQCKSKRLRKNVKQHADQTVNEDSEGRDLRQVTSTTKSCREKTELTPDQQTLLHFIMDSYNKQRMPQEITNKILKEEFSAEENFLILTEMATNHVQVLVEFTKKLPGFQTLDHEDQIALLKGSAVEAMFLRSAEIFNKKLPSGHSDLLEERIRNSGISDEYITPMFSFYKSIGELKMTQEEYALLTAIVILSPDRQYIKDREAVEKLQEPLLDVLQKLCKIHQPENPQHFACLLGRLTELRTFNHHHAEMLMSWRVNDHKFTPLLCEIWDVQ
Hepatocyte nuclear factor 3-beta (Homo sapiens), sequence (Q9Y261 whole entry, looked up): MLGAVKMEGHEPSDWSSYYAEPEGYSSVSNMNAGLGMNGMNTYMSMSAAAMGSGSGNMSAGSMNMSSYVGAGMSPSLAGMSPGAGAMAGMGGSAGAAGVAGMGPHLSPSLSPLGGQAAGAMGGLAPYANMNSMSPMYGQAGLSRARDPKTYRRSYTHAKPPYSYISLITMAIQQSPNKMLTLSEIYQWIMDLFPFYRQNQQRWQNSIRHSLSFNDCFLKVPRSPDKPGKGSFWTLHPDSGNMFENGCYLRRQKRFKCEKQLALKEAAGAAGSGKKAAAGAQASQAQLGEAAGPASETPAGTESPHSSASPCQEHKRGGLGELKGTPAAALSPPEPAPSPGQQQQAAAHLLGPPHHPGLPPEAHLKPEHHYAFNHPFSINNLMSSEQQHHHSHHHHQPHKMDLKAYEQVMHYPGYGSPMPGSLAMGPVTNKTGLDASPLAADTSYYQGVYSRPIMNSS
Hypoxia-inducible factor 1-alpha (Homo sapiens), sequence (Q16665 whole entry, looked up): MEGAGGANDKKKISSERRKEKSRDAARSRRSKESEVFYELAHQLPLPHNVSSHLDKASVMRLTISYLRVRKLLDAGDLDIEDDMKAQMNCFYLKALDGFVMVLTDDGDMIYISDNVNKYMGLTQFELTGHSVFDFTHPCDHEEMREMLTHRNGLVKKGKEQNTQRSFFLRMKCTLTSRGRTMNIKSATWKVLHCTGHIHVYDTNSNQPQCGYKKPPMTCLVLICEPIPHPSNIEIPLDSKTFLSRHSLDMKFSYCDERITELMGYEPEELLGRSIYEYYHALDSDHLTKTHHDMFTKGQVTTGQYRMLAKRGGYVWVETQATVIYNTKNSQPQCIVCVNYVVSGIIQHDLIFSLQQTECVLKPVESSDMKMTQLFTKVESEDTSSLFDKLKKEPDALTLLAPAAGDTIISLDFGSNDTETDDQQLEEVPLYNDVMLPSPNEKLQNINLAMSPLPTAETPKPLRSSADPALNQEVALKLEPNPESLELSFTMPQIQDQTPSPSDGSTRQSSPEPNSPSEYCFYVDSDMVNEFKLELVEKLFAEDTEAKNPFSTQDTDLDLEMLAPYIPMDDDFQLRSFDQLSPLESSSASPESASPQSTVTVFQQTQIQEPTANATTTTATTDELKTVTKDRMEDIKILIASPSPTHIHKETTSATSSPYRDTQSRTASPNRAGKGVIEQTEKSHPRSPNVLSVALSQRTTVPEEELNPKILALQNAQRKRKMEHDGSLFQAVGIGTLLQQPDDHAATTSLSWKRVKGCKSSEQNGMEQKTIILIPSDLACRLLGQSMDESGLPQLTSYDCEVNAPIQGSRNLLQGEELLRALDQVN

As to `CN(C)CCN(C)C`, the molecule was classed as inactive in [1], in assay [2], in assay [3], in assay [4], in assay [5] and in assay [6]. Besides, the outcome in assay [7], in [8], in assay [9], in assay [10], in assay [11] and in assay [12] was inactive. Moreover, the result in [13], in assay [14] and in [15] was inactive.

Regarding `O=C(CCl)Nc1ccccc1`, the call in assay [1], in [4], in [5], in assay [17], in assay [13] and in [18] was inactive. In addition, the AC50 in assay [2] was 44.4 µM (active); in assay [3], 167 µM (active); in assay [6] it was 83.2 µM (active); in assay [8], 25.5 µM (active); in [9] it was 54.4 µM (active); in [10], 177 µM (active). For the same molecule, the AC50 in assay [16] is 134 µM (active); in assay [12], 69.2 µM (active); in [14] it was 56.4 µM (active); in assay [15], 72.6 µM (active).

As for `CC(C)(C)c1cc([N+](=O)[O-])cc(C(C)(C)C)c1O`, the call in assay [1], in [2], in [3], in [4], in [5] and in assay [6] was inactive. Also, the result in assay [7], in [8], in assay [9], in assay [16], in assay [17] and in assay [12] was inactive. Besides, the outcome in assay [13], in [19] and in assay [15] was inactive. Besides, the figures for the AC50 in assay [14] and in [18] were 42.4 µM (active) and 2.52 µM (active), respectively.

Take `N#Cc1ccccc1Cl`: the call in assay [1], in assay [2], in assay [3], in [20], in [5] and in assay [6] was inactive. Also, the outcome in assay [7], in [8], in [9], in assay [10], in assay [11] and in assay [16] was inactive. For the same molecule, the result in [17], in [12], in assay [13], in [19], in assay [14] and in assay [15] was inactive.

`C=CCOC(N)=O`: the molecule was called inactive in assay [1], in assay [2], in assay [3], in assay [20], in assay [5] and in [6]. For the same molecule, the call in assay [7], in [8], in [9], in assay [10], in [11] and in assay [16] was inactive. For the same molecule, the result in assay [17], in assay [12], in [13], in assay [19], in assay [14] and in [18] was inactive. Moreover, the call in [15] was inactive.

With `ClCc1ccccc1Cl`, the molecule was classed as inactive in assay [1], in [2], in assay [3], in [20], in assay [5] and in assay [6]. Further, the molecule was classed as inactive in assay [7], in [8], in assay [9], in [11], in [16] and in [17]. Further, the molecule was classed as inactive in [12], in assay [14] and in [18]. Moreover, the half-maximal activity concentration (AC50) in [10] was 100 µM (active); in assay [13], 100 µM (active); in assay [19], 164 µM (active); in [15] it was 100 µM (active).

In the case of `ClCCCCl`, the call in assay [1], in [2], in assay [3], in assay [20], in [5] and in assay [6] was inactive. For the same molecule, the outcome in [7], in assay [8], in assay [9], in assay [10], in assay [11] and in assay [16] was inactive. The molecule was classed as inactive in assay [17], in assay [12], in assay [13], in assay [19], in assay [14] and in assay [18]. For the same molecule, the molecule was called inactive in [15].

The term AC50 denotes the concentration giving half of the maximal activity seen.
